Measured values published in PubChem BioAssay (Tox21).
Records with an inconclusive call do not appear. Entries that show only a call come without a potency. Calls of active or inactive are those of the source. The call rests on the fitted dose curve; in most records, active means well fitted cell-killing curve with a large enough effect in the repeat runs; inconclusive means weak or mixed curves; inactive means flat fitted curve, though single readings scatter.

Assay: qHTS RealTime-Glo MT Cell Viability Assay in HepG2 cells - 16 hour (AID 1224885); further: nearly all actives have a fitted effect of over 50% in size
Conditions: RealTime-Glo luminescence; series mostly up to 76.8 µM
Excerpt: U.S. Tox21 Program National Center for Advancing Translational Sciences [NCATS] NIH Chemical Genomics Center [NCGC] U.S. Environmental Protection Agency [EPA] National Institutes of Environmental Health Sciences [NIEHS] National Toxicology Program [NTP] U.S. Food and Drug Administration [FDA] Tox21 Assay Overview: Measure of cell viability is critical in the cell-base assay. Analysis of cell viability is necessary for the characterization of cell responses to cytotoxic drugs and environmental stress. A RealTime-Glo MT Cell Viability Assay to monitor cell viability in real time of continues cell culture during 40 hours of compound treatment was used to screen Tox21 10K library compounds in HepG2 cells. The RealTime-Glo MT Cell Viability Assay is a nonlytic, homogeneous, bioluminescent method to measure cell viability in real time using a simple, plate-based method. The assay involves adding NanoLuc luciferase and a cell-permeant prosubstrate to cells in culture. Viable cells reduce the proprietary prosubstrate to generate a substrate for NanoLuc luciferase. This substrate diffuses from cells into the surrounding culture medium, where it is rapidly used by the NanoLuc Enzyme to produce a luminescent signal. The signal correlates with the number of viable cells, making the assay well suited for cytotoxicity studies.
Tox21 Assay Protocol Summary: The mixture of HepG2 cell suspension and reagents were dispensed at 600cells/6 ul/well in 1536-well tissue culture treated black solid bottom plates using a Multidrop dispenser. After the assay plates were incubated at a 37 C/5% CO2 incubator for 5 hours, 23 nL of compounds dissolved in DMSO, positive and negative controls was transferred to the assay plate by a pintool work station. The plates were incubated at 37 C for 40 hours. The luminescence intensity were measured at 0h, 8h, 16h, 24h, 32h and 40h time points using ViewLux plate reader during compound treatment.
Potency means the concentration at half of the fitted maximal effect.

| Structure (SMILES) | Potency | activity change, negative = cytotoxic |
| --- | --- | --- |
| Cc1cc(C(C)(C)c2ccc(O)c(C)c2)ccc1O | inactive | – |
| O=C1C(I)=CC(=C(c2cc(I)c(O)c(I)c2)c2ccccc2C(=O)O)C=C1I | inactive | – |
| Cc1ccc(N(SC(F)(Cl)Cl)S(=O)(=O)N(C)C)cc1 | 15.5 µM (active) | – |
| O=C(Nc1ccccc1-c1ccc(Cl)cc1)c1cccnc1Cl | inactive | – |
| Oc1c(I)cc(I)cc1I | inactive | – |
| CNC(=O)Oc1cc(C)c(SC)c(C)c1 | inactive | – |
| CCN(CC)C(=O)Cl | inactive | – |
| N#Cc1cc([N+](=O)[O-])ccc1N | inactive | – |
| CC(c1ccccc1)(c1ccc(O)cc1)c1ccc(O)cc1 | inactive | – |
| CN1CSC(=S)N(C)C1 | inactive | – |
| Cc1ccc2nc3sc(=O)sc3nc2c1 | – | 0.198% [at 15.8 µM] (inactive) |
| C[C@]12CC[C@@H](O)C[C@@H]1CC[C@@H]1[C@@H]2CC[C@]2(C)C(=O)CC[C@@H]12 | inactive | – |
| COc1cc(OC)c(OC)cc1C=O | inactive | – |
| O=S(=O)(C(Cl)(Cl)Cl)C(Cl)(Cl)Cl | 38.9 µM (active) | – |
| Nc1ccc([N+](=O)[O-])cc1 | inactive | – |
| CCOC(=O)C(O)(c1ccc(Cl)cc1)c1ccc(Cl)cc1 | inactive | – |
| ClC(Cl)=C(c1ccc(Cl)cc1)c1ccccc1Cl | inactive | – |
| Clc1ccccc1-c1ccccc1Cl | inactive | – |
| O=[N+]([O-])c1c(Cl)c(Cl)cc(Cl)c1Cl | inactive | – |
| OC(Cc1ccccc1Cl)(Cn1[nH]cnc1=S)C1(Cl)CC1 (stereo unspecified) | inactive | – |
| c1ccc2c(c1)Sc1ccccc1N2CC1CN2CCC1CC2 (stereo unspecified) | 23.9 µM (active) | – |
